In PubChem BioAssay (NCI) one finds growth data, which are given here for seven compounds.

Common to all, as to experiment: NCI-60 one-dose screen, 48 h (100 = growth as untreated, 0 = no growth, -100 = all killed)
Details in all cases: 10 µM unless noted

For assay [1], the system named is HCT-15 colon.
For assay [2], the system named is HT29 colon.
Assay [3] concerns SNB-75 CNS.
Assay [4] relates to U251 CNS.
The subject of assay [5] is PC-3 prostate.
For assay [6], the system named is SK-MEL-5 melanoma.
The test system of assay [7] is UACC-62 melanoma.
Assay [8] has as its system SK-MEL-28 melanoma.
Assay [9] has as its system SK-MEL-2 melanoma.
Assay [10] deals with EKVX NSCLC.
Assay [11] deals with SN12C renal.
For assay [12], the system named is UO-31 renal.
The test system of assay [13] is TK-10 renal.
In assay [14] the test system is ACHN renal.
In assay [15] the test system is CAKI-1 renal.
The test system of assay [16] is A498 renal.
The subject of assay [17] is CCRF-CEM leukemia.
For assay [18], the system named is MOLT-4 leukemia.
The test system of assay [19] is SNB-19 CNS.
For assay [20], the system named is LOX IMVI melanoma.

Values joined by “and” are separate entries in the source; they are usually repeats but may differ in a detail not shown here. Equal values may be shown once. This is part of a sample that, as a whole, favours compounds with a hit. Of some 83,000 tested, about 20% had one in any assay.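 How to read the values: 0–100, growth inhibition (40 = 60% inhibited); 0, no net growth; -100 to 0, cell death (-40 = 40% of starting cells died; -100 = all dead).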 Active and inactive are the calls of the source. Rule for the calls: active = growth percent below 10; inactive = the rest.

In the case of `CC(CN=Cc1ccccc1O)N=Cc1ccccc1O` (centres undefined), the growth in assay [1] is 105% (inactive) and 97.2% (inactive); in [2] it was 115% (inactive) and 110% (inactive); in [3] it was 104% (inactive) and 82.4% (inactive); in assay [4] it was 96.6% (inactive) and 104% (inactive); in [5], 96% (inactive) and 95.8% (inactive); in assay [6], 102% (inactive) and 106% (inactive). Also, the growth in assay [7] was 107% (inactive) and 105% (inactive); in assay [8], 117% (inactive) and 102% (inactive); in [9], 154% (inactive) and 102% (inactive); in assay [10] it was 102% (inactive) and 111% (inactive); in assay [11], 90.4% (inactive) and 98.7% (inactive); in [12], 107% (inactive) and 80.3% (inactive). Moreover, the growth is 110% (inactive) and 106% (inactive) in assay [13]; 103% (inactive) and 93.8% (inactive) in assay [14]; 93.6% (inactive) and 99.1% (inactive) in [15]; 121% (inactive) and 105% (inactive) in [16]; 92.3% (inactive) and 96.2% (inactive) in [17]; 120% (inactive) and 93.3% (inactive) in assay [18].

For `N/C(=N\N=C\c1ccc2c(c1)OCO2)N/N=C\c1ccc2c(c1)OCO2`, the growth is 88.4% (inactive) and 13% (inactive) in assay [2]; 113% (inactive) and 135% (inactive) in assay [3]; 108% (inactive) and 92.1% (inactive) in [19]; 99.4% (inactive) and 84.6% (inactive) in assay [4]; 103% (inactive) and 89.6% (inactive) in assay [5]; 112% (inactive) in [6]. Besides, the growth was 112% (inactive) and 90.7% (inactive) in assay [7]; 112% (inactive) and 45.6% (inactive) in [8]; 103% (inactive) and 136% (inactive) in [9]; 113% (inactive) in [10]; 107% (inactive) and 89% (inactive) in assay [11]; 99.5% (inactive) and 77.3% (inactive) in [12]. The growth in [13] is 140% (inactive) and 153% (inactive); in assay [15], 99% (inactive) and 103% (inactive); in assay [16] it was 121% (inactive) and 85.9% (inactive); in [17], 50.6% (inactive) and 45.3% (inactive); in assay [18], 95.4% (inactive) and 50.3% (inactive).

Turning to `Nc1ccc2ccc(N)cc2c1`, the growth in [2] was 94.2% (inactive); in [3] it was 91.3% (inactive); in [19] it was 96.1% (inactive); in [5], 60.3% (inactive); in assay [6], 83% (inactive); in [7] it was 80.7% (inactive). For the same compound, the growth in assay [20] was 65.1% (inactive); in [8], 92.1% (inactive); in assay [9], 68.4% (inactive); in assay [11], 88.5% (inactive); in [12] it was 59.4% (inactive); in [13] it was 117% (inactive). In addition, the growth in assay [14] is 84.8% (inactive); in [15] it was 75.7% (inactive); in assay [16], 100% (inactive); in [18], 76.8% (inactive).

`NC(=S)NS(=O)(=O)c1ccc(N)cc1`: the growth was 109% (inactive) in assay [2]; 93% (inactive) in assay [3]; 102% (inactive) in [5]; 101% (inactive) in assay [6]; 109% (inactive) in assay [9]; 109% (inactive) in [11]. The growth in [12] was 88.1% (inactive); in assay [13], 110% (inactive); in assay [14], 96.5% (inactive); in assay [15], 94.8% (inactive); in [16], 82.8% (inactive); in assay [17], 106% (inactive). In addition, the growth in assay [18] is 101% (inactive).

For `Cn1c(=O)c2[nH]c(CCCCCCCCc3nc4ccccc4[nH]3)nc2n(C)c1=O`, the growth in assay [2] is 99% (inactive) and 85.6% (inactive); in assay [3] it was 93.5% (inactive) and 80.5% (inactive); in assay [4] it was 72.5% (inactive) and 80.2% (inactive); in assay [5], 48.3% (inactive) and 87.3% (inactive); in [6] it was 3.01% (active) and 12.2% (inactive); in [20], 58.3% (inactive) and 55.9% (inactive). Besides, the growth is 88.9% (inactive) in assay [8]; 79.3% (inactive) and 107% (inactive) in [9]; 42% (inactive) and 55.1% (inactive) in assay [10]; 81.2% (inactive) and 68% (inactive) in assay [11]; 73.9% (inactive) and 74.9% (inactive) in assay [12]; 84% (inactive) and 90.3% (inactive) in assay [13]. Also, the growth in [14] was 61.1% (inactive) and 69% (inactive); in assay [16] it was 55.7% (inactive) and 78.8% (inactive); in assay [17], 69.6% (inactive) and 66.4% (inactive); in [18], 41% (inactive) and 41.7% (inactive).

As to `C/C(O)=C/c1nc2sc(C)c(C)c2c(=O)s1`, the growth was 19.1% [100 µM] (inactive) and 37.1% [100 µM] (inactive) in [7]; 50.2% [100 µM] (inactive) and 46.7% [100 µM] (inactive) in [13].

As to `CC(=O)C(/C=N/C(N)=O)=C(/C)O`, the growth in [2] is 101% (inactive); in assay [3] it was 93.8% (inactive); in assay [19], 103% (inactive); in [4], 99.6% (inactive); in [5], 100% (inactive); in assay [6] it was 110% (inactive). Moreover, the growth in assay [7] is 110% (inactive); in assay [8] it was 115% (inactive); in assay [9] it was 119% (inactive); in assay [10], 108% (inactive); in assay [11], 105% (inactive); in [12], 91.1% (inactive). The growth in assay [13] was 105% (inactive); in assay [14], 99.8% (inactive); in [16] it was 92.7% (inactive); in assay [17], 97.4% (inactive); in assay [18] it was 111% (inactive).
